# Measured values published in PubChem BioAssay.
# Calls of active or inactive are those of the source. Unless noted, no rule for the calls is given here.
# Assays:
# [1] = resazurin metabolic signal in HepG2 cells – cell-based, resazurin fluorescence, 24 h, PK04 Diversity Set, profiling panel (AID 1172); details: HepG2 viability, higher = more signal
# [2] = budding yeast growth changes without added modifier – OD600, strain BY4716, 24 h, basal condition, primary screen (AID 1173); details: S. cerevisiae BY4716 growth, OD600, 24 h; higher = more signal, called active from +8 up or from −8 down
# [3] = viability profiling in MM1S myeloma cells – cell-based, resazurin fluorescence, basal, 24 h, PK04 Diversity Set, profiling panel (AID 1174); details: higher = more signal, called active from +8 up or from −8 down;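 also: MM1S multiple myeloma cell line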
# [4] = molecular target: Dihydroorotate dehydrogenase (quinone), mitochondrial (Plasmodium falciparum (isolate 3D7)) (UniProt Q08210); assay: inhibition of P. falciparum DHODH – biochemical, C-terminal His tag, absorbance 600 nm, primary screen (AID 1175); details: PfDHODH enzyme, DCIP absorbance 600 nm; higher = more signal, called active from +8 up or from −8 down;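 also: recombinant parasite enzyme with a five histidine tag at its C terminus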
# Sequence of Dihydroorotate dehydrogenase (quinone), mitochondrial (Plasmodium falciparum (isolate 3D7)) (Q08210 whole entry, looked up): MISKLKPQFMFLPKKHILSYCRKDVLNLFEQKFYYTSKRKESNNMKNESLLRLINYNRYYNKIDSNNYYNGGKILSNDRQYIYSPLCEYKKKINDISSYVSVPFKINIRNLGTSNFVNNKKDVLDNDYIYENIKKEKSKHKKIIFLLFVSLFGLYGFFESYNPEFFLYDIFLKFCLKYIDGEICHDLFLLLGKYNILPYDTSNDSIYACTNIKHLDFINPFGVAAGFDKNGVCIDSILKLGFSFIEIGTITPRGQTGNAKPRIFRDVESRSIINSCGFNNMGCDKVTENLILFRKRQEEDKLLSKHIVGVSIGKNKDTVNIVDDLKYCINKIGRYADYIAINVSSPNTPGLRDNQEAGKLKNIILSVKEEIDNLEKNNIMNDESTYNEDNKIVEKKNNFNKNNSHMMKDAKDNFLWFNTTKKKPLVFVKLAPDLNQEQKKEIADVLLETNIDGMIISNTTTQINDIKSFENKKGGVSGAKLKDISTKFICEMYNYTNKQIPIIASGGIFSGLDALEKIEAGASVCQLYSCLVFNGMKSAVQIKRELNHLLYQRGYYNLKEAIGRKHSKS
# [5] = inhibition of PAO1 biofilm formation – strain PAO1, LB-PBS medium, absorbance 600 nm, primary screen (AID 1176); details: P. aeruginosa PAO1 growth/biofilm, A600, 12 h; higher = more signal
# [6] = growth modulation of vineyard yeast isolate – strain RM11-1a, OD600, basal, 24 h, primary screen (AID 1177);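 also: cultures grown under basal conditions with no added stressor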; details: S. cerevisiae RM11-1a growth, OD600, 24 h; higher = more signal, called active from +8 up or from −8 down
# [7] = growth of efflux-deficient E. coli DRC39 – strain DRC39, OD650, 24 h, E. coli filamentation inducers, primary screen (AID 1178);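 also: growth measured as culture turbidity by optical density at 650 nm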; details: E. coli DRC39 acrAB, higher = more signal, called active from +8 up or from −8 down
# [8] = growth of efflux-deficient E. coli DRC39 – strain DRC39, OD650, 48 h, E. coli filamentation inducers, primary screen (AID 1179);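 also: screen aims at cell division blockers that make cells filament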; details: E. coli DRC39 delta-acrAB growth, higher = more signal, called active from +8 up or from −8 down
# [9] = viability profiling in RPMI8226 myeloma cells – cell-based, resazurin fluorescence, basal, 24 h, PK04 Diversity Set, profiling panel (AID 1180); details: higher = more signal;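 also: RPMI8826 multiple myeloma cell line at 5000 cells per well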
# [10] = molecular target: E3 ubiquitin-protein ligase XIAP (Homo sapiens) (UniProt P98170); assay: small molecules binding XIAP protein – biophysical, small-molecule microarray, fluorescence 635 nm, primary screen (AID 1181); details: higher = more signal;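 also: score merges 667 nm emission and signal to noise over triplicate slides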
# Sequence of E3 ubiquitin-protein ligase XIAP (Homo sapiens) (P98170 whole entry, looked up, the tested form may be a part): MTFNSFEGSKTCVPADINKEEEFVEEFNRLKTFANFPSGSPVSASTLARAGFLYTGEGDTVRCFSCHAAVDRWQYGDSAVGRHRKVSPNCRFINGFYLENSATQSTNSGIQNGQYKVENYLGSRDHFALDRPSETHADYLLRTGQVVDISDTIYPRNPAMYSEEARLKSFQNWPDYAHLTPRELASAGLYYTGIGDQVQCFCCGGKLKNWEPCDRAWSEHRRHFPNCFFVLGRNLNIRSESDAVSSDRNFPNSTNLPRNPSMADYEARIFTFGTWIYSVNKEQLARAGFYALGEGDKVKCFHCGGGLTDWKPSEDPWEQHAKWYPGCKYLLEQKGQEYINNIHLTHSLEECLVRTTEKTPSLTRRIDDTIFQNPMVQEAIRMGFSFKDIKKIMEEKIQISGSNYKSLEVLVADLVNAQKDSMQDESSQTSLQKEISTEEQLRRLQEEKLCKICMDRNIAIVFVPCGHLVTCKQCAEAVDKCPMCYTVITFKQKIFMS
# [11] = tested on: XIP peptide (Xip251-270) binding; assay: XIP fragment 251-270 binding compounds – biochemical, small-molecule microarray, fluorescence 635/667 nm, 0.1 µg/mL protein, primary screen (AID 1182); details: fluorescent protein binding, 635 nm, higher = more signal, called active from +8 up or from −8 down
# XIP peptide (Xip251-270) = assay: compounds binding XIP fragment 251-270 – biochemical, small-molecule microarray, fluorescence 635/667 nm, 0.5 µg/mL protein, primary screen (AID 1183); details: fluorescence 635 nm, higher = more signal
# [12] = blood-stage malaria parasite viability loss – strain 3D7, DAPI fluorescence, 100 nL, primary screen (AID 1184);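 also: parasites grown inside human red blood cells in medium with human serum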; details: P. falciparum 3D7 growth, 3 d, higher = more signal
# [13] = molecular target: Homeobox protein Hox-A13 (Mus musculus) (UniProt Q62424); assay: disruptors of Hoxa13 oligonucleotide interaction – biochemical, fluorescence polarization, labeled oligonucleotide, primary screen (AID 1185); details: Hoxa13:DNA binding, 15 min, higher = more signal, called active from +8 up or from −8 down
# Sequence of Homeobox protein Hox-A13 (Mus musculus) (Q62424 whole entry, looked up): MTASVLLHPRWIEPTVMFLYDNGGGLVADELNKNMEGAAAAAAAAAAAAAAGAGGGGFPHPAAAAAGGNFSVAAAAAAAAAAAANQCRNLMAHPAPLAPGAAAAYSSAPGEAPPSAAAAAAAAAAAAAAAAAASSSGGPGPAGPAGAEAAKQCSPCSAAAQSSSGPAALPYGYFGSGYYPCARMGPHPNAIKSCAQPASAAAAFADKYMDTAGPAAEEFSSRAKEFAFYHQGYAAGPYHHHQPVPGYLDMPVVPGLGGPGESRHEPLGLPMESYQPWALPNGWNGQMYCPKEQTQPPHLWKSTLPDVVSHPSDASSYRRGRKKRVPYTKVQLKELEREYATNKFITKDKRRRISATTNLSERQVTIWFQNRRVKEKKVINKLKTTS
# [14] = blockers of DNA damage checkpoint Chk1 activation – imaging, HeLa, hydroxyurea, phospho-Chk1 antibody, percent positive cells, primary screen (AID 1186); details: hydroxyurea-induced phospho-Chk1 immunofluorescence imaging, higher = more signal
# [15] = blockers of DNA damage checkpoint Chk1 activation – imaging, HeLa, hydroxyurea, phospho-Chk1 nuclear intensity, primary screen (AID 1187); details: hydroxyurea-induced phospho-Chk1 immunofluorescence imaging, higher = more signal
Compound,z-score [1],z-score [2],z-score [3],composite z-score [4],z-score [5],z-score [6],z-score [7],z-score [8],z-score [9],composite z-score [10],composite z-score [11],composite z-score (XIP peptide (Xip251-270)),z-score [12],z-score [13],z-score [14],z-score [15]
COc1ccc([Si](C)(C)[C@@H]2[C@@H](CCO)O[C@]3(C(=O)N(Cc4cccc(N5CCOC5=O)c4)c4ccccc43)[C@H]2C)cc1,-1.09,2.41 (inactive),-3.35 (inactive),-0.346 (inactive),2.95 (inactive),6.05 (inactive),1.4 (inactive),0.44 (inactive),-2.78,-0.0599,0.473 (inactive),0.332,-2.54,-4.2 (inactive),-0.609 (inactive),-0.553 (inactive)
C=CCOC(=O)[C@H]1[C@@H]2C(=O)O[C@@H](c3ccccc3)[C@@H](c3ccccc3)N2[C@@H](c2ccc(OCCOC(=O)[C@@H]3C[C@@H]4C(=O)N5CCC[C@H]5C(=O)N4[C@@H]3c3cccc(OCCO)c3)cc2)[C@]12C(=O)Nc1ccc(I)cc12,-0.536,0.509 (inactive),-0.424 (inactive),-0.49 (inactive),3.85 (inactive),1.29 (inactive),0.021 (inactive),-0.0471 (inactive),-0.442,-0.0203,0.108 (inactive),0.792,-1.66,2.03 (inactive),0.351 (inactive),0.557 (inactive)
[N-]=[N+]=Nc1ccccc1C[C@]1(C(=O)NCC(O)CO)N=C(c2ccc(OCCCO)cc2)O[C@H]1c1ccccc1 (stereo partly drawn),-0.577,-1.23 (inactive),-0.62 (inactive),0.986 (inactive),1.13 (inactive),2 (inactive),-0.283 (inactive),-0.949 (inactive),-1,-0.0525,0.474 (inactive),0.511,-1.9,-5.96 (inactive),0.178 (inactive),-0.365 (inactive)
COc1ccc(CCNC(=O)[C@@]2(C)c3ccccc3C(=O)N(c3ccc(C)cn3)[C@H]2c2ccc(CO)cc2)cc1,0.437,-0.673 (inactive),0.978 (inactive),-0.907 (inactive),-0.301 (inactive),0.0798 (inactive),0.0083 (inactive),0.737 (inactive),0.933,-0.0838,1.66 (inactive),0.639,1.36,-1.58 (inactive),0.366 (inactive),0.822 (inactive)
C=C(/C(=C/C[C@H](OC(C)=O)c1ccc(OCCO)cc1)c1cc(C(=O)OC)ccc1OC)C(C)C,1.5,-0.962 (inactive),0.012 (inactive),-0.858 (inactive),0.613 (inactive),-0.0571 (inactive),0.483 (inactive),0.232 (inactive),0.0628,-0.307,0.537 (inactive),0.808,-2.9,-3.69 (inactive),0.418 (inactive),1.29 (inactive)
COCCOC(=O)N1C(=O)[C@@]2(c3cc(C#CC4(O)CCCCCC4)ccc31)[C@H](C(=O)Nc1nc3ccccc3s1)[C@H]1C(=O)O[C@H](c3ccccc3)[C@H](c3ccccc3)N1[C@@H]2c1ccccc1OCCO,0.709,0.504 (inactive),-1.15 (inactive),-0.747 (inactive),0.249 (inactive),1.78 (inactive),-0.632 (inactive),0.635 (inactive),-0.435,-0.0118,1.77 (inactive),0.748,-1.43,2.95 (inactive),0.203 (inactive),0.693 (inactive)
COCC(=C=CC[C@H](O)c1cccc(OCCO)c1)C[C@H](O)c1cc(Cl)cc(Cl)c1O,1.13,-2.5 (inactive),0.685 (inactive),-0.492 (inactive),0.625 (inactive),0.337 (inactive),0.679 (inactive),0.477 (inactive),0.159,-0.0669,0.378 (inactive),0.825,-0.366,-4.71 (inactive),0.144 (inactive),0.532 (inactive)
CCCCC(=C=CC[C@H](O)c1cccc(OCCO)c1)C[C@H](O)c1ccccn1,1.7,-1.1 (inactive),1.03 (inactive),-2.69 (inactive),-0.235 (inactive),-1.49 (inactive),1.58 (inactive),1.58 (inactive),1.83,-0.188,0.0547 (inactive),0.661,-1.78,-4.75 (inactive),-0.949 (inactive),-0.278 (inactive)
O=C(NC1CC1)[C@@H]1c2ccccc2C(=O)N(C2Cc3ccccc3C2)[C@H]1c1ccc(CO)cc1,0.21,-0.009 (inactive),0.475 (inactive),-0.0711 (inactive),0.196 (inactive),0.397 (inactive),0.223 (inactive),0.722 (inactive),0.543,-0.0044,0.456 (inactive),0.657,-0.69,-1.14 (inactive),-0.217 (inactive),0.0084 (inactive)
COc1ccc([C@H]2C[C@H]3C(Br)=C[C@@]2(CO)C(=O)[C@]32CO2)cc1,0.231,-4.42 (inactive),-0.445 (inactive),-0.174 (inactive),0.118 (inactive),-0.121 (inactive),-0.0919 (inactive),-0.0065 (inactive),-0.384,0.0009,-0.358 (inactive),-0.311,0.951,-1.05 (inactive),-0.0281 (inactive),0.202 (inactive)
C=CCN1C(=O)[C@]2(Cc3ccccc3)N=C(c3ccc(OCCCO)cc3)O[C@@H]2c2ccccc21,-0.983,-1.34 (inactive),-4.58 (inactive),-0.963 (inactive),0.824 (inactive),1.68 (inactive),0.0733 (inactive),0.884 (inactive),-5.39,0.33,0.7 (inactive),0.812,-2.1,-1.6 (inactive),-0.535 (inactive),-0.461 (inactive)
CC(CO)N1C(=O)[C@@H]2C3C(=O)OCCC/C=C\[C@H]3OC23C=CCN(CCN2CCOCC2)C(=O)[C@@H]13 (stereo partly drawn),-0.167,-0.193 (inactive),-0.72 (inactive),-0.387 (inactive),0.053 (inactive),-0.137 (inactive),0.218 (inactive),0.685 (inactive),-0.784,1.01,-0.134 (inactive),-0.0838,0.339,-4.25 (inactive),-0.957 (inactive),-1.88 (inactive)
COC(=O)[C@]1(Cc2ccccc2)N=C(c2ccc(OCCCO)cc2)O[C@@H]1c1ccccc1N=[N+]=[N-],-2.66,-1.45 (inactive),-4.47 (inactive),1.16 (inactive),1.69 (inactive),0.285 (inactive),0.2 (inactive),-1.19 (inactive),-7.02,0.336,0.062 (inactive),0.685,-2.27,-2.66 (inactive),-0.566 (inactive),-0.724 (inactive)
